Tau fibril ThT: qHTS for Inhibitors of Tau Fibril Formation, Thioflavin T Binding | Microtubule-associated protein tau (Homo sapiens), P10636 | recombinant tau K18 P301L, heparin-induced fibrillization, ThT fluorescence | Potency, µM (highest dose often 57.4 µM), for inactives: at the top dose activity, negative = inhibition, actives largely listed as inhibitors | hit rate 2.1% among 270,000; further: potency means the concentration at half of the fitted maximal effect; on the % scale 0 is the no-effect control and ±100 the full control effect; nearly all actives have a fitted effect of over 55% in size
Target sequence (P10636 561-689 P618L limits assumed): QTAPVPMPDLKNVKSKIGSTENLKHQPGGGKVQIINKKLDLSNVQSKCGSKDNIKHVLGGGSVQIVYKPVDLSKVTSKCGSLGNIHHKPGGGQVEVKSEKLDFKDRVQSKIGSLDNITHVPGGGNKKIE
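Aggregation was driven by heparin (20 uM final) acting on recombinant tau […] bearing P301L in 100 mM sodium acetate pH 7; fibrils were detected with Thioflavin T.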
JMJD2E inh: qHTS Assay for Inhibitors of Human Jumonji Domain Containing 2E (JMJD2E) | Lysine-specific demethylase 4E (Homo sapiens), B2RXH2 | JMJD2E catalytic domain, FDH-coupled NADH fluorescence (FDH is formaldehyde dehydrogenase) | Potency, µM (top dose mostly 57.1 µM), without a hit: at the highest dose activity change, negative = inhibition, hits mostly inhibitors | hit rate 1.6% among 230,000; active means well fitted inhibition curve with a large enough effect, not every such curve was filed as active; inconclusive means small, poorly fitted or top-dose-only effect, or another doubt; inactive means no such curve, though single readings can be large or run the other way;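 further: potency means the concentration at half of the fitted maximal effect; 0% = wells with enzyme and -100% = buffer wells without enzyme; nearly all actives have a fitted effect of over 50% in size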
Target sequence (B2RXH2 1-337 limits assumed): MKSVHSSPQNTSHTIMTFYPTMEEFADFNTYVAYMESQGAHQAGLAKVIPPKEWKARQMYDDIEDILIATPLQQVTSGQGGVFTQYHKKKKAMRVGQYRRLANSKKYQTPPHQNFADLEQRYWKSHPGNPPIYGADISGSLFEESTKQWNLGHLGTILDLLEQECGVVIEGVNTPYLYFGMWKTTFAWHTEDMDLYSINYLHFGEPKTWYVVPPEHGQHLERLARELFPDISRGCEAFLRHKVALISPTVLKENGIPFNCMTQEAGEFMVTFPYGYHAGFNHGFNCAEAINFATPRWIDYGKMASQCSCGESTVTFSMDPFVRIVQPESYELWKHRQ
Lamin A splicing: qHTS Assay for Modulators of Lamin A Splicing; HeLa LMNA splicing GFP/RFP minigene ratio, 48 h; Potency, µM (titrated, usually from 46.1 µM), for inactives: at the highest dose ratio change, negative = inhibition, usual class: inhibitors; hit rate 0.01% among 200,000; AID 1487, 2009; active means well fitted inhibition curve with a large enough effect in the signal ratio, with a control signal flat, not every such curve was filed as active; inconclusive means small, poorly fitted or top-dose-only effect, or effect the other way, or a change in a side signal; the % refers to the signal ratio; further: potency means the concentration at half of the fitted maximal effect; on the % scale 0 is the no-effect control and ±100 the full control effect
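S3 HeLa cells stably expressing lamin A-EGFP splicing minigene plus DsRed2, 600 cells/well, 48 h compound exposure at 37C. Laser-scanning cytometry; analysed as GFP (500-530 nm)/RFP (575-640 nm) total intensity ratio; 0.5% DMSO vehicle.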
Tau fibril FP: qHTS for Inhibitors of Tau Fibril Formation, Fluorescence Polarization; Microtubule-associated protein tau (Homo sapiens), P10636; K18 P301L tau heparin fibrillization, Alexa594 FP, 6 h; Potency, µM (titrated, usually from 57.7 µM), for the others: at the highest dose activity, negative = inhibition, actives largely listed as inhibitors; hit rate 0.39% among 280,000; further: potency means the concentration at half of the fitted maximal effect; on the % scale 0 is the no-effect control and ±100 the full control effect; nearly all actives have a fitted effect of over 55% in size
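Quantitative HTS format: compounds meet 15 uM recombinant K18 P301L tau and Alexa 594-tau tracer in 100 mM sodium acetate pH 7; 20 uM heparin triggers fibrillization at 37 C over 6 hr; FP gives the signal.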
Tau fluor cs: Counterscreen qHTS for Inhibitors of Tau Fibril Formation, Fluorescence Polarization; hit rate 0.93% among 280,000; AID 1463, 2008; tau K18 P301L Alexa594 fluorescence, heparin fibrillization; Potency, µM (top dose mostly 57.7 µM), without a hit: top-dose activity change, negative = decrease; further: potency means the concentration at half of the fitted maximal effect; on the % scale 0 is the no-effect control and ±100 the full control effect; nearly all actives have a fitted effect of over 55% in size
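Human tau K18 P301L (15 uM unlabeled, 0.24 uM Alexa 594-labeled) in 100 mM sodium acetate pH 7 with 20 uM heparin, 6 hr at 37 C. ThT 30 uM added, 1 hr ambient; Alexa 594 FP and total fluorescence read at 555/632 nm.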
CBFb-RUNX1 inh: qHTS Assay for Compounds Blocking the Interaction Between CBF-beta and RUNX1 for the Treatment of Acute Myeloid Leukemia; Potency, µM (top dose mostly 59.8 µM), without a hit: at the highest dose activity, negative = inhibition, usual class: inhibitors; 230,000 tested, under 10 active; AlphaScreen CBFb-His/RUNX1-biotin binding, biochemical; Runt-related transcription factor 1 (Homo sapiens) + Core-binding factor subunit beta …; further: % of control where 0% means no effect
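AlphaScreen proximity signal reports loss of binding between His-tagged CBF-beta and biotin-labelled RUNX1, each at 30 nM. Proteins are pre-associated for 20 minutes, compounds added for 15 minutes, then beads for 90 minutes, all at ambient temperature.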
The depositor's hits bear a star; ? = inconclusive; nt = no result shown; [ ] = remark or other dose. Shown are actives, neighbours in structure and some others; about 3.2% of the full set was active somewhere. Unless noted, the call rests on the fitted dose curve; in most records, active means well fitted curve in the direction sought with a large enough effect; inconclusive means small, poorly fitted or top-dose-only effect, or another doubt; inactive means no such curve, though single readings can be large; an effect the other way counts as inactive or inconclusive.

SMILES	Tau fibril ThT	JMJD2E inh	Lamin A splicing	Tau fibril FP	Tau fluor cs	CBFb-RUNX1 inh
O=C(c1cccn1-c1nnc(N2CCCCC2)s1)N1CCN(c2ccc(Cl)cc2)CC1	?	nt	nt	-3%	-10%	nt
COc1ccc(-n2ncc(C(=O)NCCc3ccsc3)c2C2CCN(C(=O)OC(C)(C)C)CC2)cc1	-8%	nt	-21%[46 µM]	3%	-8%	nt
C=C(C)C(=O)NNc1ccccc1	-6%	14µM*	-16%[46 µM]	5%	3%	7%
N#Cc1ccccc1/C=N/Nc1nc(-c2ccccc2)c2cc(Br)ccc2n1	?	?	-5%	-9%	-22%	-1%
CN(C)c1ccc(C(CNS(=O)(=O)c2ccc3ccccc3c2)c2c[nH]c3ccccc23)cc1 (stereo unspecified)	-7%	-21%	-19%	7%	8.9µM*[quencher]	?
Cc1ccc(C(=O)c2no[n+]([O-])c2C(=O)c2ccc(C)cc2)cc1	14µM*	-16%	28%	?	-29%	6%
C=CCn1c(COc2ccccc2)nnc1SCC(=O)N/N=C/c1cc(Cl)ccc1O	-6%	28µM*	?	8%	-29%	-9%
O=C(NCCn1cc(SCc2ccc(Cl)cc2)c2ccccc21)c1cccs1	?	nt	nt	-19%	8.9µM*[quencher]	nt
CCC1CN(C(=O)N2CCC(C(=O)NCc3ccc(N(C)C)cc3)CC2)c2ccccc2O1 (stereo unspecified)	-16%	nt	?	9%	-18%	nt
CCN1C(C(=O)c2ccccc2)=C(OC(=O)COc2ccccc2)c2ccccc2S1(=O)=O	?	nt	nt	5%	-9%	nt
COc1ccc(Nc2nc(-c3sc(N)nc3C)cs2)cc1	8.9µM*	5%	12%	?	?	?
CCC1Cc2c(nc(N)c3c(N)nc(N4CCCCC4)c(C#N)c23)O1 (stereo unspecified)	?	?	-28%[46 µM]	15%	16µM*[quencher]	14%
CCCCc1cc2c(cn1)=C(OC(=O)c1ccc(Cl)nc1)C(C)(OC(=O)CC)C(=O)C=2 (stereo unspecified)	-14%[11.5 µM]	-4%[11.4 µM]	4%[9.22 µM]	-2%[11.6 µM]	-16%[11.6 µM]	0%[13.1 µM]
O=C(c1cccs1)N1CCCc2cc(NS(=O)(=O)c3ccc(Cl)cc3)ccc21	0%	nt	-7%[46 µM]	0%	-29%	nt
COc1cc(/C=C(\C#N)c2nc3ccc(C)cc3[nH]2)c([N+](=O)[O-])cc1OC	14µM*	4%	-5%	13%	?	-15%
CCOc1nc(-c2ccc(C)cc2)ccc1-c1noc(-c2ccccc2F)n1	-9%	nt	nt	-6%	-8%	nt
NC[C@@H]1O[C@H](c2ccccc2)Cc2c1ccc(O)c2O	?	16µM*	nt	-8%	-19%	0%[21.7 µM]
CC(C)C[C@@H](CC(=O)N[C@H](CC(=O)N[C@@H]1CCNC[C@H]1C(=O)N[C@H](CC(=O)N[C@@H](CCC(=O)O)CC(=O)O)Cc1c[nH]c2ccccc12)C(C)C)NC(=O)[C@@H]1CNCC[C@H]1N	-13%	-4%	nt	2%	-12%	7%
Cc1ccc(-n2nc3c(=O)n(CCCC(=O)NC(C)c4ccccc4)nc(C)c3c2C)cc1 (stereo unspecified)	2%	nt	nt	3%	0%	nt
COc1ccccc1CNC(=O)Cn1ncc2c(C)n(Cc3ccccc3Cl)c(C)c2c1=O	?	nt	nt	-2%	-7%	nt
Cc1cc(C)cc(N=C2NC(=O)/C(=C/c3cccs3)S2)c1	?	-18%	?	?	?	-16%
C/C(=N\Nc1ccc([N+](=O)[O-])cc1)c1cc2ccccc2o1	2.8µM*	5%	?	-11%	8.9µM*[quencher]	14%
O=[N+]([O-])c1ccc(O)c(Nc2ncnc3ccc(Br)cc23)c1	16µM*	-4%	nt	4%	-30%	-4%
